TDP1 cell noCPT – qHTS for Inhibitors of human tyrosyl-DNA phosphodiesterase 1 (TDP1): qHTS in cells in absence of CPT; DT40 Tdp1-/- hTDP1 cells, no CPT, ATP luminescence, 48 h; Potency, µM (top dose mostly 46.2 µM), without a hit: at the top dose activity change, negative = growth inhibition, hits mostly inhibitors; 420,000 tested, 15% active; note: potency is the fitted concentration of half-maximal effect; % is set by controls: 0 for no effect and ±100 for the full control effect; nearly all actives have a fitted effect of over 55% in size
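Camptothecin absent (DMSO only). Human TDP1-complemented DT40 knockout cells, 400 cells/well, 37 °C for minimum 48 hr; ATP measured via CellTiter-Glo, 30 min dark incubation, luminescence.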
HepG2 viability – kills HepG2 cells in TGF-b inhibitor counter-screen; HepG2 CAGA-GFP viability, ATP luminescence, 18 h; Potency, µM (top dose mostly 46.1 µM), inactives show at the top dose activity change, negative = cytotoxicity, actives largely listed as cytotoxic; 410,000 tested, 0.76% active; AID 588856; note: potency is the fitted concentration of half-maximal effect
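HepG2 CAGA-GFP cells (1000/well, DMEM with 1% FBS) received compound, then TGF-beta at 500 pg/mL final, and were incubated 18 hours at 37 degrees C. Viability was read by CellTiter-Glo luminescence. Media-only wells were set as complete cell-killing and DMSO as no toxicity.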
IL1B secr inh – blocks inflammasome-driven IL-1 beta release; 360,000 tested, 4.7% active; THP-1 LPS/ATP IL-1B secretion, AlphaLISA, 16 h; active compounds read low; AID 743279; activity change, % at 57.5 µM; in the data active = activity change below about -50%; inconclusive = mostly about -30% to -49%; note: % is set by controls: 0 for no effect and ±100 for the full control effect
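Secreted IL-1B measured by AlphaLISA bead assay after 16 h compound exposure of THP-1 cells; compounds (final up to 57.5 uM) added 1 h before LPS (250 ng/mL) and ATP (1.25 mM) stimulation; lower signal means less secretion.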
TGFb inhibitor – blocks TGF-b signaling. HepG2 CAGA-GFP TGF-b/SMAD3 reporter, GFP fluorescence, 18 h; TGF-beta stimulated, 500 pg/mL final. Potency, µM (top dose mostly 46.1 µM), for the others: at the top dose activity, negative = inhibition, most hits filed as inhibitors. 410,000 tested, 1.2% active; note: potency is the fitted concentration of half-maximal effect; % is set by controls: 0 for no effect and ±100 for the full control effect; nearly all actives have a fitted effect of over 65% in size
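Inhibition of TGF-beta-driven CAGA-GFP reporter expression in HEPG2 cells is measured by cellular GFP fluorescence after 18 h stimulation with 500 pg/mL recombinant TGF-beta in 1% FBS medium at 37 degrees C.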
TDP1 block – blocks human tyrosyl-DNA phosphodiesterase 1 | 350,000 tested, 0.28% active | AID 485290 | recombinant TDP1, AlphaScreen DNA substrate cleavage | Potency, µM (series often up to 130 µM), for inactives: at the top dose activity change, negative = inhibition, hits mostly inhibitors; note: potency is the fitted concentration of half-maximal effect; % is set by controls: 0 for no effect and ±100 for the full control effect; nearly all actives have a fitted effect of over 40% in size
Target sequence (Q9NUW8 whole entry, looked up): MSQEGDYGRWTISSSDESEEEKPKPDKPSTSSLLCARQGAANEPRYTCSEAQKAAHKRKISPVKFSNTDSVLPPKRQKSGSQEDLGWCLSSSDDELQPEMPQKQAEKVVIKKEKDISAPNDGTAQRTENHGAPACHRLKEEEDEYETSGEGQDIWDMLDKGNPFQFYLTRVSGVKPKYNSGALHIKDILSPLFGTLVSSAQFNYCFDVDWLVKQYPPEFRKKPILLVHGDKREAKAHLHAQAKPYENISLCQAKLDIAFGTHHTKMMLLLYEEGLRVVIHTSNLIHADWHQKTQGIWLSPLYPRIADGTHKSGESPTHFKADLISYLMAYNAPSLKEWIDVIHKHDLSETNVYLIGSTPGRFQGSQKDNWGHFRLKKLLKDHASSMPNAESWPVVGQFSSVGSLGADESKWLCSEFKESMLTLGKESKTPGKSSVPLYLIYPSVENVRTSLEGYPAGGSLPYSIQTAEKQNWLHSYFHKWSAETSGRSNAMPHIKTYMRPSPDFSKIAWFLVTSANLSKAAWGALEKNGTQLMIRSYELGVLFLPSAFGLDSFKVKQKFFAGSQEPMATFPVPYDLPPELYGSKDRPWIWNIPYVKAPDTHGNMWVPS
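Tdp1 1 nM final; 15 min RT w/ cpd; substrate 15 nM, 5 min; beads 10 ug/ml, 10 min; AlphaScreen read. Neg ctrl: no enzyme.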
TDP1 cell CPT – DT40-hTDP1 cell growth loss with CPT; AID 686979; Potency, µM (top dose mostly 46.2 µM), for inactives: at the top dose activity change, negative = growth inhibition, hits mostly inhibitors; chicken DT40 Tdp1-/-;hTDP1 cells + 20 nM CPT, ATP luminescence, 48 h; 420,000 tested, 12% active; note: potency is the fitted concentration of half-maximal effect; % is set by controls: 0 for no effect and ±100 for the full control effect; nearly all actives have a fitted effect of over 55% in size
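Chicken DT40 Tdp1-/- cells stably complemented with human TDP1 were seeded at 400 cells/well in medium containing 20 nM camptothecin, exposed to pin-transferred compounds, and grown at 37 °C for at least 48 hr. Viability was read as ATP luminescence.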
Numbers without * were called inactive; ? = inconclusive; · = no result given; [ ] = dose if it differs, or a comment. An excerpt weighted towards active compounds, which were near 18% of everything screened. Unless noted, calls come from the whole dose curve; as a rule, active = well fitted curve in the direction sought with a large enough effect; inconclusive = small, poorly fitted or top-dose-only effect, or another doubt; inactive = no such curve, though single readings can be large; an effect the other way counts as inactive or inconclusive.

SMILES	TDP1 cell noCPT	HepG2 viability	IL1B secr inh	TGFb inhibitor	TDP1 block	TDP1 cell CPT
CCCN1CCN(C(=O)c2cc(COc3ccc(F)cc3F)on2)CC1	?	11%	0	?	7%	?
Cc1c(NC(=S)N/N=C\c2ccccc2O)c(=O)n(-c2ccccc2)n1C	21µM*	-8%	68	0%	7%	?
COc1ccc(C2=CCCC2)c(OC)c1	-23%	19%	4	-1%	·	-19%
COc1ccc(CNC(=O)CCS(=O)(=O)c2ccc3c(c2)NC(=O)CS3)cc1	12%	-3%	5	3%	-10%	-9%
CC(CN(C)C)CN1c2ccccc2Sc2ccccc21 (centres undefined)	18µM*	-29%	?	10%	12%	?
COc1ccccc1CNC(=O)CCn1cnc2ccccc2c1=O	-22%	7%	·	-26%	·	-3%
C=C1CC[C@@H]2[C@](C)(CO)[C@H](O)CC[C@@]2(C)[C@@H]1C/C=C1/C(=O)OC[C@H]1O	2.7µM*	·	·	·	·	3µM*
COc1ccccc1CNC(=O)c1nccnc1CO	4%	3%	7	7%	·	4%
CCOC(=O)N1CCc2c(sc(NCc3cc(OC)ccc3OC)c2C(=O)Nc2cc(OC)ccc2OC)C1	?	-16%	·	-3%	9%	?
Cc1ccc(C2CC(c3cccs3)=NN2C(=O)CSC2=NN3CCCC(=O)N=C3S2)cc1 (centres undefined)	?	-14%	-18	-17%	9%	13µM*
CCOCCCNCc1ccc(OCc2ccccc2Cl)cc1	?	-41%	8	?	5%	?
COc1ccc(CCCc2nnc(SCC(=O)Nc3cc(F)ccc3C)o2)cc1	12µM*	7%	·	2%	·	?
Cc1ccc(C(C)C)c(OCC(=O)N2CCN(c3ncccn3)CC2)c1	?	0%	-9	3%	-7%	-23%
COc1ccc(OC)c(N(CC(=O)N2CCOCC2)S(C)(=O)=O)c1	-19%	13%	2	1%	·	22%
Cc1cc(SCC(=O)NC(=O)c2cccn2C)nc2ccccc12	6%	-31%	25	-17%	8%	-4%
CCOc1cc(C(=O)N(Cc2nc(-c3ccc(C)cc3)no2)C(C)C)cc(OCC)c1OCC	?	-30%	·	?	-5%	16µM*
COc1cccc(Cc2nc3ccccc3nc2SCC(=O)N2CCc3ccccc32)c1	-1%	0%	·	-14%	5%	-15%
COc1ccc(-n2c(-c3cccc(F)c3)nc3c(cnn3-c3ccc(C)cc3)c2=O)cc1	26µM*	12%	·	21%	-2%	18µM*
CC(C)(C)c1cc(/C=C(\C#N)C(N)=S)cc(C(C)(C)C)c1O	0.71µM*	·	·	·	17%[56.1 µM]	0.56µM*
CN1CCN(CC(=O)c2cc(C(C)(C)C)c(O)c(C(C)(C)C)c2)CC1	-29%	8%	-24	?	·	?
Cc1ccccc1C(=O)Nc1sc2c(c1C(=O)N1CCC(C)CC1)CCC(C)C2 (centres undefined)	21µM*	-2%	·	4%	·	15µM*

High-throughput results: PubChem, National Center for Advancing Translational Sciences (NCATS)
